Measurements as given in PubChem BioAssay AID1851 (National Center for Advancing Translational Sciences (NCATS), 2009).
Among all 16,000 compounds or so, about 5,100 (32%) were called active. Not shown: some 25% with an inconclusive outcome. Some of the results follow. Unmarked numbers belong to inactive results. The call rests on the fitted dose curve; in most records, active means well fitted curve in the direction sought with a large enough effect; inconclusive means small, poorly fitted or top-dose-only effect, or effect the other way; inactive means no such curve, though single readings can be large or run the other way.

biological target: Cytochrome P450 3A4 (Homo sapiens) (UniProt P08684); assay: Cytochrome panel assay with activity outcomes; conditions: recombinant CYP, pro-luciferin dealkylation, luminescence, p450-cyp3a4; series mostly up to 57.1 µM; activity, negative = inhibition: at the top concentration
Sequence (P08684 whole entry, looked up): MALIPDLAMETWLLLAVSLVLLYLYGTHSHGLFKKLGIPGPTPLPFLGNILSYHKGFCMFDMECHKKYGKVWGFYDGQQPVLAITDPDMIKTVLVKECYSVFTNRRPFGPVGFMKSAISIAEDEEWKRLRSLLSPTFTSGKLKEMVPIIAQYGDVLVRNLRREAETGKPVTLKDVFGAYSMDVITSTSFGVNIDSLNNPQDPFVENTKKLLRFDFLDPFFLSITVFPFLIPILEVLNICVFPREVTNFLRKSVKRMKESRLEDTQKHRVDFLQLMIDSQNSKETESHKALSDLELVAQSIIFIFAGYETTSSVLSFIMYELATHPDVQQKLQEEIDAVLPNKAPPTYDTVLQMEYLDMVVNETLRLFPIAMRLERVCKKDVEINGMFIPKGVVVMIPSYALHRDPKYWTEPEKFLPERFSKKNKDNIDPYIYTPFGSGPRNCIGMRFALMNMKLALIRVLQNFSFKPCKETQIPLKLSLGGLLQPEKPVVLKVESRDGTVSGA
On the % scale 0 is the no-effect control and ±100 the full control effect.

SMILES	AC50	activity, negative = inhibition
c1ccc(CNc2nc(-c3ccc4c(c3)OCO4)nc3ccccc23)cc1	1 µM (active)	–
CCOc1c2ccc(C(=O)NCCCCc3ccccc3)cc2nn1CC	–	18.3% [at 2.29 µM]
Cc1cccc(Oc2ncnc3onc(C)c23)c1C	–	-11%
COCCn1c(=O)c(-c2cccs2)nc2cnc(N(C)C)nc21	7.94 µM (active)	–
Cc1nn(-c2ccccc2)c(Cl)c1C(=O)Nc1c(C)n(C)n(-c2ccccc2)c1=O	–	-15.6%
Cc1ccc(-n2nnnc2SCC(=O)NNC(=O)c2ccco2)c(C)c1	22.4 µM (active)	–
CC(C)OC(=O)CSc1nc(-c2ccc(F)cc2)nc2ccc(F)cc12	–	-10.7%
COC(=O)CSc1cc(C(F)(F)F)nc(-c2ccccn2)n1	–	18.3%
Cc1ccc(C)c(NC(=O)C2CC3c4ccccc4C2c2ccccc23)c1 (configuration not stated)	–	-27.2% [at 2.29 µM]
Cc1cccc(Cc2c(C)nc3nc(SCC(=O)NCc4ccco4)nn3c2C)c1	11.2 µM (active)	–
CC1(C)CC2(CC(C)(C(=O)CSc3nc4ccccc4s3)OC2=O)C(=O)O1 (configuration not stated)	10 µM (active)	–
O=C1C2ON(c3ccccc3)C(c3ccncc3)C2C(=O)N1c1ccccc1 (configuration not stated)	14.1 µM (active)	–
CN(C)S(=O)(=O)c1ccc2c(c1)/C(=C/c1cc3c([nH]1)CCCC3)C(=O)N2	5.01 µM (active)	–
COc1ccccc1CNS(=O)(=O)c1ccc2[nH]cc(C(=O)O)c(=O)c2c1	–	-19.8%
O=C(Nc1ccccc1)N1CC2(CCN(C(=O)c3cc(C(F)(F)F)cc(C(F)(F)F)c3)CC2)C1	–	-17.6%
CN(C)c1ccc(-c2nc(NCc3cccnc3)c3ccccc3n2)cc1	2 µM (active)	–
CC(=O)N1N=C(c2cccc([N+](=O)[O-])c2)OC1c1ccc(Cl)cc1Cl (configuration not stated)	–	11.9% [at 2.29 µM]
CC(CO)(CO)Nc1ncnc2ccccc12	–	4.84% [at 11.4 µM]
CCCCC1=NN2C(=N)CC(=O)N=C2S1	–	-20.3%
CCc1ccc(OCCCC(=O)Nc2ccc(N3CCCCC3)cc2)cc1	–	-10.4%
COc1cccc(C2=NOC(C(=O)Nc3cccnc3)C2)c1 (configuration not stated)	12.6 µM (active)	–
O=C(NCCc1ccccc1)c1noc2c1CCc1ccccc1-2	–	-2.2% [at 2.29 µM]
COCC(C)n1c(C)cc(C(=O)CSc2nnc(Nc3ccccc3F)s2)c1C (configuration not stated)	1.58 µM (active)	–
COn1c(SC(C)C)nc2ccccc2c1=O	–	5.93% [at 11.4 µM]
N#CC(c1ccc(Cl)cc1)c1nc2ccccc2nc1C(F)(F)F (configuration not stated)	–	15.3% [at 2.29 µM]

SMILES	AC50	activity, negative = inhibition
O=C(Nc1cccc2ccccc12)/C(=C/c1ccc([N+](=O)[O-])cc1)NC(=O)c1ccccc1	1.12 µM (active)	–
COc1ccc(-n2c(=O)c(-c3ccccc3)nc3cnc(N4CCOCC4)nc32)cc1	–	-13.6%
O=C(O)CCC(=O)c1ccc2sc3ccccc3c2c1	–	-21.1% [at 11.4 µM]
COc1ccc(-c2noc(CCCC(=O)NCCc3ccccc3)n2)cc1OC	11.2 µM (active)	–
N#CCSc1ncnc2c1cnn2CCO	–	-21.9%
Cc1cnc(CNc2ncnc3ccc(-c4ccoc4)cc23)cn1	15.8 µM (active)	–
c1cn(-c2ccnc(-c3ccc4c(c3)OCO4)n2)cn1	0.631 µM (active)	–
Cc1cc(OCCNCCO)cc(C)c1Cl	–	-20%
CN(C)C(=O)CCc1nc(-c2ccc(C(C)(C)C)cc2)no1	–	-18.2%
C[C@@]12CCC(=O)C=C1CC[C@@H]1[C@@H]2[C@H](O)C[C@]2(C)[C@@H]1CC[C@]2(O)C(=O)COC(=O)CCC(=O)O	–	-3.21%
O=C(c1cccc(F)c1)N1CCC2(CCCN(Cc3cc(C(F)(F)F)cc(C(F)(F)F)c3)C2)CC1	10 µM (active)	–
O=C(Nc1ccc(-c2cn3ccccc3n2)cc1)c1cc(Br)ccc1O	–	-18.7% [at 11.4 µM]
COc1ccc(Oc2ncc3nc(C)c(=O)n(C[C@H]4CCCO4)c3n2)cc1	3.98 µM (active)	–
CC1(C)CC(=O)c2cn3ncnc3nc2C1	–	-2.27%
CCNC(=S)NNC(=O)CCn1c2ccccc2c2ccccc21	4.47 µM (active)	–
CCCC[C@@H]1C[C@H]1C(NC(=O)c1cccnc1)c1ccc(Cl)cc1 (some centres not stated)	0.0794 µM (active)	–
CN(C)CCCO[C@H]1[C@H]([C@H](O)CO)O[C@H]2OC(C)(C)O[C@@H]21	–	-7.33%
Cc1cccc(CNc2nc(-c3cccc(NS(C)(=O)=O)c3)nc3ccccc23)c1	5.01 µM (active)	–
Cc1ccc(S(N)(=O)=O)cc1NC(=O)/C=C/c1cccs1	–	-17.8%
CN(CC(=O)N1CCN(c2ccccc2)CC1)S(=O)(=O)c1cnc[nH]1	11.2 µM (active)	–
O=C(O)C[C@H](Cc1ccc2c(c1)OCO2)C(=O)O	–	-6.76% [at 11.4 µM]
CC(C)=CCC/C(C)=C/CO/N=C1/[C@H]2O[C@@H]2[C@@H](O)[C@H]2[C@H]1CCn1c(=O)n(-c3ccccc3)c(=O)n12	–	-17.8% [at 11.4 µM]
CC(C)c1ccc(Cn2ccc3c4c(N)nc(NC5CC5)nc4ccc32)cc1	6.31 µM (active)	–
COc1ccccc1CNCC(O)(c1ccc(Cl)cc1)c1ccc(Cl)cc1	3.55 µM (active)	–
COc1ccc(-c2nc3cnc(OC)nc3n(C)c2=O)cc1	25.1 µM (active)	–

SMILES	AC50	activity, negative = inhibition
O=C(O)C(Cc1ccccc1)Cc1ccccc1	–	5.23% [at 11.4 µM]
O=c1c2ccccc2ncn1CCCSc1ccccc1	–	-8.34%
COc1ccc(Cc2nnc(NC(=O)CSc3ccc(C)cc3)s2)cc1OC	8.91 µM (active)	–
O=C(NC(=S)Nc1ccc(Oc2ccc(Cl)cc2)cc1)c1ccccc1	–	-13.5%
CO[C@H]1COC(=O)[C@H](C)NC(=O)C/C=C\[C@@H](C)[C@@H](NS(=O)(=O)c2ccc(C)cc2)COC(=O)[C@H](OCc2ccccc2)/C=C\[C@@H]1C	3.16 µM (active)	–
Cc1cccc(C)c1OCC(O)CNC(C)(C)C (configuration not stated)	–	-9.33%
Cc1ccccc1C(=O)c1c[nH]c(C(=O)NCC2CCCO2)c1 (configuration not stated)	–	2.67% [at 11.4 µM]
CCOC(=O)C1=C(C)NC(=O)NC1c1ccoc1 (configuration not stated)	–	15% [at 2.29 µM]
Cc1ccc(S(=O)(=O)N/N=C/c2cccn2-c2ccc(Cl)cc2)cc1	10 µM (active)	–
Cc1ccsc1/C=C1/SC(=O)N(CC(=O)N2CCOCC2)C1=O	–	-0.702%
O=c1c2ccccc2nnn1CSc1nnc(COc2ccc(Cl)cc2)n1Cc1ccco1	12.6 µM (active)	–
O=C(NNC(=O)c1ccccc1-n1cccc1)c1ccccc1	–	-20.3%
Clc1ccc2c(NC3CCC(N4CCCCC4)CC3)ccnc2c1 (configuration not stated)	–	-1.29% [at 11.4 µM]
O=C1NC(c2ccccc2)=NC1(NS(=O)(=O)c1ccccc1)C(F)(F)F (configuration not stated)	–	-3.82%
O=S(=O)(c1ccccc1)N1CCC2(CCN(Cc3ccccc3)CC2)CC1	–	-5.59%
COc1ccc2c(Cl)c(-c3nnco3)sc2c1	7.08 µM (active)	–
O=C1NC(=O)C(c2ccccc2)(c2ccccc2)N1	–	-9.15%
COC(=O)[C@@]1(Cc2ccc(F)cc2)[C@H]2c3cc(C(=O)N4CCCC4)n(Cc4ccccn4)c3C[C@H]2CN1C(=O)c1ccccc1	1 µM (active)	–
C/C(=N/NS(=O)(=O)c1ccc(C)cc1)c1cccc(NC(=O)c2cccc(Cl)c2)c1	1.41 µM (active)	–
O=C(Nc1ccc2nc(SCc3ccc(Cl)cc3)sc2c1)c1ccccc1C(=O)N1CCOCC1	7.94 µM (active)	–
CCS(=O)(=O)N1CCC(C(=O)NCCCN2CCCC2)CC1	–	-16%
CCOC(=O)c1cnc(-c2ccccc2)nc1Oc1cccc(Cl)c1	–	-19.3%
CCOC(=O)C(=CNCC(=O)O)C(=O)OCC	–	0.794%
Cc1ccc(-n2c(=O)[nH]cc(C(=O)N3CCc4ccccc43)c2=O)cc1	–	-21.6%
O=S(=O)(O)CCCc1cccc2ccccc12	–	-8.32% [at 11.4 µM]

SMILES	AC50	activity, negative = inhibition
Nc1nc(SCC(=O)O)[nH]c(=O)c1N	–	-4.46% [at 11.4 µM]
Cn1c(=S)c2[nH]c(SCc3cccnc3)nc2n(C)c1=O	3.16 µM (active)	–
Cc1ccccc1OCCCN1CCCC1	–	-1.3%
COCCNc1ccnc(-c2ccccc2C(F)(F)F)n1	–	-8.14%
CN1CCN(c2ncncc2-c2ccoc2)CC1	7.94 µM (active)	–
O=C(Nc1nc2ccccc2n1Cc1ccccc1)c1ccc(COc2ccccc2[N+](=O)[O-])o1	4.47 µM (active)	–
O=C(C1CCN(S(=O)(=O)c2cccc3nsnc23)CC1)N1CCn2c1nc1ccccc12	14.1 µM (active)	–
CCC(=O)Nc1cccc(C(=O)/C=C/c2ccccc2)c1	–	-23.2% [at 11.4 µM]
Cc1cc2ccccc2n1CCNC(=O)c1ccccc1	3.98 µM (active)	–
Cc1nn(C)c(Cl)c1S(=O)(=O)N[C@@H](c1ccccc1)[C@]1(C)C[C@H]1[C@@H](C)C(=O)Nc1ccc2ccccc2c1	1.26 µM (active)	–
CC(/C=N/n1c(-c2cccnc2)n[nH]c1=S)=C\c1ccccc1	2 µM (active)	–
C[N+](C)(C)CCCSc1nc2ccccc2[nH]1	–	4.86% [at 11.4 µM]
C/C(=N\OC(=O)c1cccc(C)c1)c1sc(-c2ccccc2)nc1C	–	-24.5%
COc1ccc(NC(=O)CSc2nc(-c3ccc(C)cc3)cc(C(F)(F)F)c2C#N)cc1	–	0.258% [at 2.29 µM]
Nc1nc2c(c(=O)[nH]1)CN(CCCN1CCOCC1)CN2	–	-5.39% [at 11.4 µM]
C=CCN(CC=C)C(=S)NC(=O)c1ccc(OC)c(Br)c1	0.891 µM (active)	–
N#Cc1ccccc1/C=N/Nc1nc(-c2ccccc2)c2cc(Cl)ccc2n1	6.31 µM (active)	–
Cc1ccc2nc(-c3ccc(NC(=O)Cc4cccs4)cc3)[nH]c2c1	–	-7.46% [at 2.29 µM]
CCCn1c(-c2cccs2)nc2nc3ccccc3nc21	10 µM (active)	–
Cc1cc(C2(c3cc(C)c(O)c(C(=O)O)c3)OS(=O)(=O)c3ccccc32)cc(C(=O)O)c1O	–	5.57% [at 11.4 µM]
CC1(C)[C@@H]2CC[C@]1(C)[C@@H](OC(=O)CSC#N)C2	–	-20.6% [at 11.4 µM]
Cc1cccc(NC(=O)CC2Nc3cccc4cccc(c34)NC2=O)c1 (configuration not stated)	2.51 µM (active)	–
